The text below walks through data of publication PMC4336329 (PLoS ONE, 2015).

About 14,000 (4.5%) of roughly 310,000 compounds showed an effect of 50% or more. Effects have a minus sign here. Shown is part of a subset that was picked to be rich in strong results.
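Further: peak tail current of the secondary pulse compared with the same well before compound.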

The target of this test is human ether-à-go-go-related gene (hERG) potassium channel (human, UniProt Q12809). Kind of test: primary screen, population patch clamp on CHO cells stably expressing hERG; higher = less effect of the substance.
Sequence of human ether-à-go-go-related gene (hERG) potassium channel (Q12809 whole entry, looked up): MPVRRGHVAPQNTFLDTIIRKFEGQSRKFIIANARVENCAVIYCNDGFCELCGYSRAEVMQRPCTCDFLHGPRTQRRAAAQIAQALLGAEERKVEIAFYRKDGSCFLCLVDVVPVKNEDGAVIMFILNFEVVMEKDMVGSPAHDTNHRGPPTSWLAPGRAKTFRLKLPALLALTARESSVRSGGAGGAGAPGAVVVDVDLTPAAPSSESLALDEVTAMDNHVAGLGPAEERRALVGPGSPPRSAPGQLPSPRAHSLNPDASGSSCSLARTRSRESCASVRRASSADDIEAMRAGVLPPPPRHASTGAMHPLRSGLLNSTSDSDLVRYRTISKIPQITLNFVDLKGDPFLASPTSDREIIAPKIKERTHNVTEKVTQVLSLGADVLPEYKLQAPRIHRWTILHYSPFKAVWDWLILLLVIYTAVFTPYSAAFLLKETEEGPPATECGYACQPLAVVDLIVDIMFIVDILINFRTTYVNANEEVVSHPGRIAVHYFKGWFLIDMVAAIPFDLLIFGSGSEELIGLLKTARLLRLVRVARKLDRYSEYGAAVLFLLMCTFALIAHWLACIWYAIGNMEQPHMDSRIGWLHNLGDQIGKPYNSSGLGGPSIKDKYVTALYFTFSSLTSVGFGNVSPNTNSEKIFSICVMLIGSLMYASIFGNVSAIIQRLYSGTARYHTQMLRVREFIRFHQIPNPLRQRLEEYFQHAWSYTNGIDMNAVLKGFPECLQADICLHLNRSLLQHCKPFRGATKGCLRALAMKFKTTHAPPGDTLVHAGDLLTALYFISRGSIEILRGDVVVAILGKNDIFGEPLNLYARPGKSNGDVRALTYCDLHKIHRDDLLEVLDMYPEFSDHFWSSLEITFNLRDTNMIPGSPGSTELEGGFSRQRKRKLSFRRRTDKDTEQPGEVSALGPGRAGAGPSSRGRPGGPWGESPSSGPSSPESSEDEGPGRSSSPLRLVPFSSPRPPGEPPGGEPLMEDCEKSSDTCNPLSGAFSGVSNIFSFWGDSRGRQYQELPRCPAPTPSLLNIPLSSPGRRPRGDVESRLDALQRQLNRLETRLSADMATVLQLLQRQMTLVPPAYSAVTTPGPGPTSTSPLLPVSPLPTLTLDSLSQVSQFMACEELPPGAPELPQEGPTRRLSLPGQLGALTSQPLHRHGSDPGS
For `O=C(NNC(=O)C1CCN(C(=O)Nc2ccccc2)CC1)c1ccc([N+](=O)[O-])cc1`, the “hERG current change (%, negative = inhibition) at 10uM” value is given as 2.62%. For the molecule `c1csc(C2Nc3cccc4cccc(c34)N2)c1`, the “hERG current change (%, negative = inhibition) at 10uM” value is -17.2%.

With `COc1cc(NC(=O)c2ccccc2)c(OC)cc1NC(=O)CN1C(=O)NC2(CCCCC2)C1=O`, the “hERG current change (%, negative = inhibition) at 10uM” value is given as -70.3%. Under `COc1ccc(C)cc1NC(=O)C(OC(=O)Cn1cnc2c1c(=O)n(C)c(=O)n2C)c1ccccc1` (stereo not shown) stands -7.98%; under `COc1ccc(OCC(=O)Nc2ccc(N3CCN(C(=O)c4ccco4)CC3)cc2)cc1`, 0.974%; under `Cc1nn(-c2ccccc2)nc1C(=O)Nc1ccc2[nH]ncc2c1`, 6.02%. Under `Cc1csc(NC(=O)c2cccnc2)n1` stands 13.5%; under `CCOC(=O)C1(CC2CCCCO2)CCN(Cc2nc(C(C)C)cs2)CC1` (stereo not shown), -5.24%; under `Cc1ccc(OCC(=O)Oc2c(C)cccc2C)cc1`, 16.8%. Next, `Cn1c(=O)c2c(nc(CN3CCN(Cc4ccccc4)CC3)n2Cc2cccc(Cl)c2)n(C)c1=O`: -59.2%; `CC(=O)NC1CC2CCCC(C1)N2CC(=O)N1CCCc2ccccc21` (stereo not shown): -7.15%; `CCOc1ccc(CN2CCN(CCCc3ccccc3)CC2CCO)cc1` (stereo not shown): -76%. With `Cc1cc(Nc2c(C)n(C)n(-c3ccccc3)c2=O)n2c(nc3ccccc32)c1C#N`, the “hERG current change (%, negative = inhibition) at 10uM” value is -73.6%. Under `CC(=O)c1ccc(S(=O)(=O)N2CCN(C(=O)c3ccc(-n4cncn4)c([N+](=O)[O-])c3)CC2)cc1` stands -19.7%. As to `COc1cc(NS(=O)(=O)c2ccc(NC(=O)c3ccc(C)o3)cc2)nc(OC)n1`, the “hERG current change (%, negative = inhibition) at 10uM” value is reported as -9.23%. Next, `CNC(=S)N(Cc1cc2cc(C)cc(C)c2[nH]c1=O)C1CCCC1`: -3.94%.

Consider `CCc1ccc(OCC(=O)Nc2cc(S(=O)(=O)CC)ccc2O)cc1`, for which the “hERG current change (%, negative = inhibition) at 10uM” value is -0.287%. Take `CCCNS(=O)(=O)c1ccc(OCC(=O)N2CCN(Cc3ccccc3)CC2)cc1`: the “hERG current change (%, negative = inhibition) at 10uM” value is recorded as -28.6%. Next, `CC(C)n1cc(CN2CCC(n3nccc3NC(=O)C3CCCC3)CC2)cn1`: -1.92%.

`O=C(CNC(=O)c1cccnc1)N/N=C/c1cccnc1`: the “hERG current change (%, negative = inhibition) at 10uM” value was 8.4%. Take `O=C(Nc1ncc(Cc2ccccc2)s1)C1COc2ccccc2O1` (stereo not shown): the “hERG current change (%, negative = inhibition) at 10uM” value is -0.581%. Next, `COc1ccccc1CCn1c(N)cc(=O)[nH]c1=O`: 18.4%. Under `COC(=O)c1ccccc1NC(=O)c1cnn2cccnc12` stands 13%. For the molecule `N#CCc1cc2ccc3cccc4ccc(c1)c2c34`, the “hERG current change (%, negative = inhibition) at 10uM” value is listed as 16.2%. As for `O=C(NCCCN1CCOCC1)/C(=C/c1ccc(F)cc1)NC(=O)c1ccccc1`, the “hERG current change (%, negative = inhibition) at 10uM” value is recorded as -73.5%. Next, `COc1ccc(NS(=O)(=O)c2ccc(C(=O)N3CCN(Cc4ccccc4)CC3)cc2)cc1`: -17.1%. Next, `O=C(c1ccco1)N1CCN(S(=O)(=O)c2ccc(Cl)cc2)CC1`: 2.47%; `O=C(Nc1nc(-c2ccccn2)cs1)c1ccc(Br)s1`: 7.34%. For `COc1ccc(NC(=O)CSc2nc3ccccc3c(=O)n2CCCC(=O)NCC2CCCO2)c(OC)c1` (stereo not shown), the “hERG current change (%, negative = inhibition) at 10uM” value is recorded as -33.8%. Under `S=c1nccc(-c2ccc(Cl)cc2)[nH]1` stands 15.4%.

Regarding `COc1ccc2cc(C3(C)NC(=O)NC3=O)ccc2c1` (stereo not shown), the “hERG current change (%, negative = inhibition) at 10uM” value was -0.239%. Under `COCCn1c(SCC(=O)NC2CCCC2)nc2cccnc21` stands 17.1%; under `CC(C)C(=O)Nc1ccc2c(c1)nc(CCN1CCN(c3ccccc3)CC1)n2C`, -40.4%. With `Cc1nc(N2CCOCC2)c2c3c(sc2n1)CCC3`, the “hERG current change (%, negative = inhibition) at 10uM” value is recorded as 10.4%. With `Cc1nc2scc(-c3ccccc3)c2c(=O)n1N`, the “hERG current change (%, negative = inhibition) at 10uM” value is listed as -1.43%. In the case of `CCN1C(=O)C(CC(=O)Nc2ccc(F)cc2)N(CCCN2CCN(c3ccc(F)cc3)CC2)C1=S` (stereo not shown), the “hERG current change (%, negative = inhibition) at 10uM” value is on record as -62.2%. Next, `O=C(O)CSc1ncnc2c1sc1nc(-c3ccccc3)c3c(c12)CCC3`: 10.3%; `Cl.Oc1ccc(Nc2ncnc3c2oc2ccccc23)cc1`: -4.8%; `Cc1ccc2c(c1)C(c1ccc(F)cc1)N(C(=O)c1cc3ccccc3oc1=O)CC(=O)N2` (stereo not shown): -55%. Next, `CCCOC(=O)c1[nH]c2c(c1C)C(=O)CC(c1ccc(OC)c(OC)c1)C2` (stereo not shown): -4.07%; `COc1cccc(CNCCc2c[nH]c3ccccc23)c1OCc1ccccc1F.Cl`: -55.8%. On to `CNC(=O)c1c(NC(=O)c2ccc(S(=O)(=O)N3CC(C)OC(C)C3)cc2)sc2c1CCN(C(C)C)C2` (stereo not shown), for which the “hERG current change (%, negative = inhibition) at 10uM” value came to -26.9%. Next, `CCN1CCN(Cc2ccc(NC(=O)c3cc(NC(=O)C(=O)c4c[nH]c5ccccc45)cc(OC)c3)cc2C(F)(F)F)CC1`: 8.1%.
